Assay outcomes as filed in PubChem.
An excerpt weighted towards active compounds, which were near 2.2% of everything screened.
ID4 SMM: ID4 (human) binding; P47928; small molecule microarray, Flag-ID4 binding, fluorescence F/B; calls only; 1.2% of 31,000 active; AID 624137; call rule not given here;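 also: a binder raises fluorescence above local background on the spot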
Target sequence (P47928 whole entry, looked up): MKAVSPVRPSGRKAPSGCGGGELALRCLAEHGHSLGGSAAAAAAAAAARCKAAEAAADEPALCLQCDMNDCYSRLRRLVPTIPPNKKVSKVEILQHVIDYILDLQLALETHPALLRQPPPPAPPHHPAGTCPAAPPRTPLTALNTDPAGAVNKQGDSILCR
p53 PUMA act: re-activators of the mutant p53 pathway; AID 624151; SW480 PUMA-promoter luciferase, p53 mutant reactivation; activation, % at 9.98 µM; 1.5% of 28,000 active; in the data active = activation above about 52%
Of the large screens only hits and unclear results are named; the others gave an inactive call.

COC(=O)c1ccccc1NC(=O)CSc1nnc(-c2ccc(Cl)cc2)o1	none
Cn1c(=O)c2c(nc(NCCO)n2CCc2ccccc2)n(C)c1=O	none
CCOC(=O)c1ccc(NC(=O)CSc2nc3ccc(C)cc3[nH]2)cc1	none
COc1cc(NS(=O)(=O)c2ccccc2[N+](=O)[O-])c(OC)cc1Cl	none
CCOC(=O)c1ccc(NC(=O)Cn2c(C(F)(F)F)nc3ccccc32)cc1	none
Cc1ccc([N+](=O)[O-])c(OCCSc2ncccn2)c1	p53 PUMA act inconclusive
COC(=O)[C@H](Cc1ccccc1)N1C(=O)O[C@H](Cc2ccccc2)[C@@H]1/C=C/C1CC1	none (no result: p53 PUMA act)
C[C@@H]1CN([C@@H](C)CO)C(=O)CCCn2nncc2CO[C@@H]1CN(C)C(=O)Nc1ccccc1F	none
Cc1nnc(SCC(=O)Nc2ccc(OC(F)(F)F)cc2)s1	none
O=C(NCc1nc2ccccc2[nH]1)C1=C[C@H](c2ccccc2)C[C@H](OCCCCO)O1	none (no result: p53 PUMA act)
Cc1ccc(O)c(N=Nc2ccccc2)n1	p53 PUMA act 103
C[C@@H]1CN([C@@H](C)CO)C(=O)c2cc(-c3ccccc3)cnc2O[C@H]1CN(C)C(=O)c1cccc(F)c1	none (no result: p53 PUMA act)
Cc1cc2nc(SCc3nc4ccccc4[nH]3)[nH]c2cc1C	p53 PUMA act inconclusive
CN1CCN(C(=O)CN(c2cccc(Cl)c2)S(=O)(=O)c2ccc(Cl)cc2)CC1	none
COc1ccccc1NC(=O)N(C)C[C@H]1OCc2cnnn2CCCC(=O)N([C@@H](C)CO)C[C@H]1C	none
C[C@@H]1CN([C@@H](C)CO)C(=O)c2cc(NC(=O)CCCN(C)C)ccc2O[C@@H]1CN(C)Cc1ccc(C(=O)O)cc1	ID4 SMM active
C[C@H](CO)N1C[C@H](C)[C@H](CN(C)C(=O)Nc2ccccc2)Oc2ccc(NC(=O)CCCN(C)C)cc2C1=O	none
COC(=O)c1ccccc1NC(=O)Cn1ccc([N+](=O)[O-])n1	none
COc1ccccc1NC(=O)CSc1nnc(-c2ccc(Cl)cc2)o1	p53 PUMA act 89.1
C[C@H]1CN([C@@H](C)CO)C(=O)CCCn2cc(nn2)CO[C@@H]1CN(C)CC1CCCCC1	ID4 SMM active (no result: p53 PUMA act)
CC(C)(O)/C(=C/C#N)n1cccn1	none
Cc1ccc(S(=O)(=O)NCCCO)cc1C(=O)O	ID4 SMM active
O=C(NCc1ccc(F)cc1)[C@H]1C[C@H]2C(=O)NCC(=O)N2[C@H]1c1ccc(O)cc1	none (no result: p53 PUMA act)
Cc1cc(C(F)(F)F)nc(SCC(=O)Nc2cc(C(F)(F)F)ccc2Cl)n1	none
Cc1nnc(SCC(=O)Nc2cccc(F)c2)s1	none
COc1ccccc1NC(=O)N(C)C[C@@H]1OCc2cnnn2CCCC(=O)N([C@@H](C)CO)C[C@H]1C	ID4 SMM active
C[C@@H]1CN([C@H](C)CO)C(=O)c2cc(NS(=O)(=O)c3cn(C)cn3)ccc2O[C@H]1CN(C)Cc1ccccc1	none
C[C@@H]1CN([C@H](C)CO)C(=O)c2cccc(NC(=O)Nc3ccc4c(c3)OCO4)c2O[C@H]1CN(C)C	p53 PUMA act 60
C=C1CC[C@H]2C(=C)CC[C@@]3(O)C(=C)C(=O)O[C@@H]3[C@@H]12	none (no result: ID4 SMM)
O=C(CSc1nnc(-c2ccccc2)o1)Nc1cccc(F)c1	p53 PUMA act 78.0
CC(=O)c1cccc(NC(=O)C2CCCN(S(=O)(=O)c3ccccc3)C2)c1 (stereo not given)	ID4 SMM active
COC(=O)COc1cccc(NC(=O)c2cccs2)c1	none
COc1ccc(NC(=O)CN2CCN(S(=O)(=O)c3ccc(F)cc3)CC2)cc1	none
CC(C(=O)Nc1cc(Cl)ccc1O)N1C(=O)c2ccccc2C1=O (stereo not given)	none
Cc1ccc(-c2nnc(N3CCN(C(=O)CSc4nc(C)cc(C)n4)CC3)c3ccccc23)cc1	ID4 SMM active
C[C@H]1CN([C@@H](C)CO)C(=O)c2cc(NS(=O)(=O)c3cn(C)cn3)ccc2O[C@@H]1CN(C)Cc1ccccc1	ID4 SMM active
COc1cc(CNC23CC4CC(CC(C4)C2)C3)ccc1OCC(N)=O	ID4 SMM active
C[C@@H]1CN([C@@H](C)CO)C(=O)CCCn2nncc2CO[C@@H]1CN(C)S(=O)(=O)c1ccc(Cl)cc1	none
COc1ccc(NC(=O)c2ccc(OC(=O)CCN3C(=O)c4ccccc4C3=O)cc2)cc1	none
COCCNC(=O)Nc1ccc2nc(-c3ccccn3)c(-c3ccccn3)nc2c1	none
CCn1c(SCC(=O)Nc2ccc(Cl)cc2)nnc1-c1ccco1	none
COc1ccc(OCCCSc2ncccn2)cc1	p53 PUMA act 126.3
CC[C@H](CO)Nc1nc(NCc2ccccc2)c2ncn(C(C)C)c2n1	p53 PUMA act 118.8
